# Unmarked numbers belong to inactive results. For some assays here: Entries with a potency or affinity are not part of this list. The source made the active and inactive calls. Unless noted, the rule behind the calls is not given here.
# Key:
# [1] = antimalarial activity against Dd2 strain (AID 2302;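 active = growth inhibition above 50% at the single 2 µM test dose, taken to imply half-maximal potency below 2 µM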;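 note: 0% = DMSO untreated growth and 100% = chloroquine plus artemisinin killed control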); conditions: P. falciparum Dd2 in RBCs, LDH growth readout, 72 h; at 2 µM; active compounds read high
# [2] = human hepatoma cell viability loss – ATP luminescence, cytotoxicity control for P. falciparum antimalarial project, primary screen (AID 2303;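 active = inhibition above 50%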;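 note: 0% = DMSO wells and 100% = digitonin-killed cells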); conditions: HepG2 viability, 24-48 h, at 10 µM, active compounds read high
# [3] = biological target: L-lactate dehydrogenase (Plasmodium falciparum (isolate CDC / Honduras)) (UniProt Q27743); test: PfLDH activity inhibition – cell lysate, 3D7 strain, counter-screen for P. falciparum growth inhibition project (AID 2304);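 note: 0% = vehicle and 100% = reference inhibitor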; conditions: P. falciparum 3D7 crude extract, LDH APAD/NBT absorbance; at 2 µM; active compounds read high
# Chain of L-lactate dehydrogenase (Plasmodium falciparum (isolate CDC / Honduras)) (Q27743 whole entry, looked up): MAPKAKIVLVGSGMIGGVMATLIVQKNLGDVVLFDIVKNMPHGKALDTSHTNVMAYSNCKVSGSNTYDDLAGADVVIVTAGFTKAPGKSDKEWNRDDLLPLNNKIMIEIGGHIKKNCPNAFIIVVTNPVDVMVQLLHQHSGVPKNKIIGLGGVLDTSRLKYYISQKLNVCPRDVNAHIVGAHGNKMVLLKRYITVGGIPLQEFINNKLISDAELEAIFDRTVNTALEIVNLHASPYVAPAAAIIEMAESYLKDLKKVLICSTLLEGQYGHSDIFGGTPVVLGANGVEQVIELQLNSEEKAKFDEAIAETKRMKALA
# [4] = inhibition of 3D7 malaria parasite growth – strain 3D7 (AID 2306);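 note: 0% = DMSO wells and 100% = chloroquine plus artemisinin control wells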; conditions: P. falciparum 3D7 erythrocytic growth, LDH absorbance, 72 h; at 2 µM; active compounds read high
# [5] = biological target: Calcium-dependent protein kinase 1 (Plasmodium falciparum (isolate 3D7)) (UniProt P62344); test: PfCDPK1 kinase inhibitors, biochemical, TCAMS library (AID 1159585; cut-off not given, nearly all actives have IC50 up to about 0.98 µM;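 note: inhibitors leave more ATP so luminescence rises with inhibition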); conditions: recombinant PfCDPK1, Kinase-Glo ATP depletion luminescence
# Chain of Calcium-dependent protein kinase 1 (Plasmodium falciparum (isolate 3D7)) (P62344 whole entry, looked up): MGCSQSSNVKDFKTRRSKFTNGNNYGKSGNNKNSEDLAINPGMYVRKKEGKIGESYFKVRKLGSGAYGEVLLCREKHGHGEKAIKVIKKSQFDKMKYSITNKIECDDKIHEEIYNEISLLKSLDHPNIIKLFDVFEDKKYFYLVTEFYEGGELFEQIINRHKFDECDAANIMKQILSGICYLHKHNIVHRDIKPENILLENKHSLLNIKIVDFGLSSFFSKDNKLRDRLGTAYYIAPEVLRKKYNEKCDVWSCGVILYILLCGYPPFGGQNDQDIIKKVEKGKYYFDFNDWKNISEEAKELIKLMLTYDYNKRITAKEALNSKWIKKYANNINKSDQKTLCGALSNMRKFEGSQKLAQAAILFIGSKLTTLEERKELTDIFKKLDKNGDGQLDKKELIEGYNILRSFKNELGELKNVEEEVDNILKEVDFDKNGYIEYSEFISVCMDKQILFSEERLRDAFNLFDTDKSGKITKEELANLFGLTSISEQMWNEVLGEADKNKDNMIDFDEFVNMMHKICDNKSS
# [6] = biological target: Plasmodium falciparum protein kinase 6 (PK6, PF3D7_1337100) (UniProt Q8IDW1); test: PfPK6 kinase inhibitors, biochemical, TCAMS library (AID 1159586); conditions: recombinant PfPK6, Kinase-Glo ATP depletion luminescence
# Chain of Plasmodium falciparum protein kinase 6 (PK6, PF3D7_1337100) (Q8IDW1 1-305): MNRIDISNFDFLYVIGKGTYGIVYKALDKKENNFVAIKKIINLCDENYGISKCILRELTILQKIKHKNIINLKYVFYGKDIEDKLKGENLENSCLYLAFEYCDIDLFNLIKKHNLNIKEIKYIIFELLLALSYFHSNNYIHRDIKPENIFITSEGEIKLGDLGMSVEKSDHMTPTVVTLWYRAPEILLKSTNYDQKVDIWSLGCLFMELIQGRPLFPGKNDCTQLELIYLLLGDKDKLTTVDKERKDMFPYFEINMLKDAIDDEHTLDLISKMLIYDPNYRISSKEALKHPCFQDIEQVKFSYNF
# [7] = biological target: Protein kinase 7 (PK7), Plasmodium falciparum 3D7 (PF3D7_0213400) (UniProt Q7YTF7); test: inhibition of Plasmodium PK7 catalytic activity – biochemical, TCAMS antimalarial set, Kinase-Glo luminescence (AID 1159587); conditions: recombinant PfPK7, Kinase-Glo ATP depletion luminescence
# Chain of Protein kinase 7 (PK7), Plasmodium falciparum 3D7 (PF3D7_0213400) (Q7YTF7 1-343): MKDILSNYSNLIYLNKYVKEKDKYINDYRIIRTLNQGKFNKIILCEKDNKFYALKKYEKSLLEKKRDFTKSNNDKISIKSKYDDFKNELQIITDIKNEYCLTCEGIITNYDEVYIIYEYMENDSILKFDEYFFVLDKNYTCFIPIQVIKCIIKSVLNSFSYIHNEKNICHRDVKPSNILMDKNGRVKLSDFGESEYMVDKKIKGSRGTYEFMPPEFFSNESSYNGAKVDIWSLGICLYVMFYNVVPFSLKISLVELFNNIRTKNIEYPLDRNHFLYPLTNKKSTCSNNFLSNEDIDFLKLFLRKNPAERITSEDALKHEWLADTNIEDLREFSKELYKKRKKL
# [8] = biological target: Calcium-dependent protein kinase 4 (Plasmodium falciparum (isolate 3D7)) (UniProt Q8IBS5); test: PfCDPK4 kinase inhibitors, biochemical, TCAMS library (AID 1159588; cut-off not given, nearly all actives have IC50 up to about 0.91 µM); conditions: recombinant PfCDPK4, Kinase-Glo ATP depletion luminescence
# Chain of Calcium-dependent protein kinase 4 (Plasmodium falciparum (isolate 3D7)) (Q8IBS5 whole entry, looked up): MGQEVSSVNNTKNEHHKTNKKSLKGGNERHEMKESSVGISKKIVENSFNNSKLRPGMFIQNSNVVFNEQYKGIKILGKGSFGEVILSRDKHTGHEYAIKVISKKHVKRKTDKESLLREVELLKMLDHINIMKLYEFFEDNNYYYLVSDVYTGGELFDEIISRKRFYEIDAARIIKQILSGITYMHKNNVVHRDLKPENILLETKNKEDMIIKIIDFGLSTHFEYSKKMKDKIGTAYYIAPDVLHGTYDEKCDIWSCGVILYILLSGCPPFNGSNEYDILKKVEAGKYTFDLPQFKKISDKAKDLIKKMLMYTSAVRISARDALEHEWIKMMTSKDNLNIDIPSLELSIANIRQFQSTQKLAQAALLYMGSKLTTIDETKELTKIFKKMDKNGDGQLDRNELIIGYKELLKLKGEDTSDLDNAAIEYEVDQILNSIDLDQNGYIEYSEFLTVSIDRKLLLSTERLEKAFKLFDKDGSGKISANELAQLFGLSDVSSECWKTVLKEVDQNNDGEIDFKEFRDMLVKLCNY
SMILES,growth inhibition [1],inhibition [2],inhibition [3] [%],growth inhibition [4],outcome [5],outcome [6],outcome [7],outcome [8]
Cc1cccc2[nH]c(-c3cccc(-c4ccc(CN5CCCC5CN)cc4)c3)nc12 (stereo not given),47%,19%,3,101% (active),inactive,inactive,inactive,inactive
O=C(Nc1ccc(Cl)cc1)Nc1ccc(Cn2ncc(N3CCCNCC3)c(Cl)c2=O)cc1,11%,49%,1,85% (active),inactive,inactive,inactive,inactive
O=C(NC1CCC(N2CCC(Cc3ccc(F)cc3)CC2)CC1)c1cc2ccccc2[nH]1 (stereo not given),39%,60% (active),-2,98% (active),inactive,inactive,inactive,inactive
O=c1cc(NCCCNCc2ccc3c(c2)OC(F)(F)O3)[nH]c2ccccc12,94% (active),-9%,-6,100% (active),inactive,inactive,inactive,inactive
CC(=O)Nc1ccc2[nH]cc(C3CCN(CCC4CCN(C(=O)/C=C/c5ccc(Cl)c(Cl)c5)CC4)CC3)c2n1,80% (active),16%,1,101% (active),inactive,inactive,inactive,inactive
O=C(NCc1ccccc1)Nc1ccc(-c2cccc(-c3nc4ccc(C(F)(F)F)cc4[nH]3)c2)cc1,23%,56% (active),-1,97% (active),inactive,inactive,inactive,inactive
CCCNS(=O)(=O)c1ccc(NC(=O)C(C)Oc2ccc([N+](=O)[O-])cc2)cc1 (stereo not given),37%,3%,3,100% (active),inactive,inactive,inactive,inactive
COC(=O)c1cccc(CNCc2ccc(-c3cccc(-c4nc5ccc(C(F)(F)F)cc5[nH]4)c3)cc2)c1,97% (active),5%,6,102% (active),inactive,inactive,inactive,inactive
Cc1ccc(O)c(Nc2c3c(c(C#N)c4nc5ccccc5n24)CCC3)c1,2%,7%,-3,85% (active),inactive,inactive,inactive,inactive
Cc1cc(C)n2nc(C(=O)Nc3cc(C(F)(F)F)ccc3N3CCOCC3)nc2n1,91% (active),2%,-3,94% (active),inactive,inactive,inactive,inactive
CN(C)CCOc1ccc(NC(=O)NC(C)(C)c2nc(-c3ccc(Cl)c(O)c3)c(-c3ccncc3)[nH]2)cc1,98% (active),22%,5,98% (active),inactive,inactive,inactive,inactive
c1ccc2[nH]c(-c3ccc(-c4ccc(CN5CCCCC5)cc4)cc3)nc2c1,100% (active),27%,2,99% (active),inactive,inactive,inactive,inactive
O=C(NCc1ccccc1S(=O)c1ccccc1CO)C(F)(F)F (stereo not given),2%,50% (active),0,98% (active),inactive,inactive,inactive,inactive
CN1CCN(c2ccc(-c3cccc(NC(=O)c4cccc(Cl)c4)c3)nn2)CC1,37%,5%,-2,94% (active),inactive,inactive,inactive,inactive
CCCn1c(Sc2ccc(C#N)c([N+](=O)[O-])c2)nnc1-c1ccc(Cl)cc1,95% (active),12%,-3,96% (active),inactive,inactive,inactive,inactive
O=S(=O)(Nc1ccc(CCN2CCC(N3CCCCC3)CC2)cc1)c1ccccc1C(F)(F)F,8%,9%,-3,95% (active),inactive,inactive,inactive,inactive
CC(C)(C)N1CCC(N(Cc2ccc(-c3ccc(C(F)(F)F)cc3)cc2)C(=O)Cn2c(CCc3cccc(F)c3F)cc(=O)c3ccccc32)CC1,97% (active),100% (active),4,100% (active),inactive,inactive,inactive,inactive
Brc1ccsc1-c1nc(NCCC(c2ccccc2)c2ccccc2)no1,81% (active),17%,-5,94% (active),inactive,inactive,inactive,inactive
CCCCc1ccc(-c2ccc3[nH]c(C)c(Br)c(=O)c3c2)cc1,97% (active),-10%,-2,97% (active),inactive,inactive,inactive,inactive
Clc1ccc(-c2ncc(-c3ccncc3)[nH]2)cc1Cl,63% (active),1%,-5,96% (active),inactive,inactive,inactive,inactive

SMILES,growth inhibition [1],inhibition [2],inhibition [3] [%],growth inhibition [4],outcome [5],outcome [6],outcome [7],outcome [8]
FC(F)(F)c1ccc2nc(-c3ccc(-c4ccc(CN5CCN(c6ccncc6)CC5)cc4)cc3)[nH]c2c1,99% (active),91% (active),6,101% (active),inactive,inactive,inactive,inactive
CC(C)NCc1ccc(-c2ccc(NC(=O)c3ccc(Cl)cc3)cc2)cc1,8%,60% (active),3,90% (active),inactive,inactive,inactive,inactive
Cc1cc2cc(/C=C/C(=O)NC3CCC(CCN4CCc5ccc(C#N)cc5CC4)CC3)ccc2[nH]1 (stereo not given),49%,6%,-1,85% (active),inactive,inactive,inactive,inactive
Cc1nc(Nc2ccc(C)c(Cl)c2)c2c(C)noc2n1,72% (active),0%,0,94% (active),inactive,inactive,inactive,inactive
COc1cc(F)c2ncc(F)c(CCN3C[C@H](CNCc4ccc5c(n4)NC(=O)CS5)[C@H](O)C3)c2c1,47%,10%,2,91% (active),inactive,inactive,inactive,inactive
Oc1ccc(Cc2ccccc2)cc1CNC1CCCCC1,98% (active),30%,-1,96% (active),inactive,inactive,inactive,inactive
CC[C@H](C)CNC(=O)c1cncc(-c2ccc(CNC3CCCC3)cc2)c1,5%,-25%,0,97% (active),inactive,inactive,inactive,inactive
CN1CCCc2ccc(NC(=O)Nc3ccc(Cl)c(Cl)c3)cc2C1,22%,-13%,-2,89% (active),inactive,inactive,inactive,inactive
COc1ccc(NC(=O)CSc2nc(-c3ccccc3Cl)ns2)cc1OC,63% (active),-1%,-2,97% (active),inactive,inactive,inactive,inactive
COc1nc2c(CCN3CC[C@@H](NCc4cc(C#N)c5c(c4)CCO5)[C@@H](O)C3)ccnc2cc1F,35%,21%,-1,92% (active),inactive,inactive,inactive,inactive
Cc1[nH]c(C)c(-c2ccc(Oc3ccc(Cl)cc3Cl)cc2)c(=O)c1Br,94% (active),3%,-5,98% (active),inactive,inactive,inactive,inactive
Cc1ccc(Nc2nc(NN=Cc3ccccc3[N+](=O)[O-])nc(Nc3ccc([N+](=O)[O-])cc3)n2)cc1C,81% (active),4%,5,101% (active),inactive,inactive,inactive,inactive
Cc1c(Cl)ccc2sc(N3CCN(C(=O)c4ccc([N+](=O)[O-])o4)CC3)nc12,93% (active),-2%,3,96% (active),inactive,inactive,inactive,inactive
N#Cc1cc(C(=O)c2cc(Cl)ccc2O)cn(-c2cc(Cl)cc(Cl)c2)c1=O,32%,34%,-8,93% (active),inactive,inactive,inactive,inactive
N[C@@H](CCNCc1ccc(-c2cccnc2)cc1)Cc1ccc(F)c(F)c1,57% (active),45%,2,98% (active),inactive,inactive,inactive,inactive
CCc1cn2c3c(cc(C(=O)N[C@@H](Cc4ccccc4)[C@H](O)CN[C@@H](C)CC)cc13)N(C)S(=O)(=O)CC2,98% (active),2%,-2,99% (active),inactive,inactive,inactive,inactive
COc1cccc(CN2CCCC(OC(c3ccc(F)cc3)c3ccc(F)cc3)C2)c1O (stereo not given),95% (active),8%,5,95% (active),inactive,inactive,inactive,inactive
CC(C)CC(NC(=O)c1cccc(OCCN2CCOCC2)c1)C(=O)NC(/C=N/NC(=O)c1ccccc1)CCc1ccccc1 (stereo not given),88% (active),-5%,-9,96% (active),inactive,inactive,inactive,inactive
Cc1ccc(Nc2nccc(NCC(O)c3ccc(C(F)(F)F)cc3)n2)cc1 (stereo not given),100% (active),53% (active),-7,100% (active),inactive,inactive,inactive,inactive
CCOC(=O)N/N=C/[C@H](CCc1ccccc1)NC(=O)[C@H](CC(C)C)NC(=O)c1cc2cccc(OC)c2o1,58% (active),3%,2,84% (active),inactive,inactive,inactive,inactive
